Results from PubChem BioAssay.
Calls of active or inactive are those of the source.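 The calls were made as follows, unless noted: active = inhibition above 20% together with a positive visual image hit; inconclusive = visual image hit but inhibition not above 20%; inactive = no visual image hit.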 Where a SMILES comes first, the peptide text is derived from it.

How the values were obtained:
[1] = inhibitors of TNFa-induced NFkB p65 translocation, primary screen, imaging, HUVEC, MLSMR starter and 10KST1 sets (AID 438); details: HUVEC TNFa-induced p65 nuclear translocation; cell count: measured here: nuclei count (cytotoxicity indicator), at 2.08 µM; inhibition: at 2 µM, stronger effect = higher value, 0% TNFa-plus-vehicle, 100% no-TNFa wells;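 also: compound added about 3h40 before a 20 min TNFalpha stimulation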;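 as to inhibition: signal is the nuclear over cytoplasmic p65 intensity ratio per well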
[2] = reduction of polyQ htt aggregates in cells – imaging, exon1htt(103Q)mCFP cells, high-content imaging, primary screen (AID 483;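 active = visual image review flags a hit and inhibition of aggregation exceeds 20%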;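 also: compound exposure lasted 3 days before fixation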;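 as to nuclei count: percent of the per-plate median nuclei count of sample wells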); details: exon1htt(103Q)mCFP cell line, aggregate imaging, at 2 µM; inhibition of aggregation: stronger effect = higher value; nuclei count: measured here: cell count, toxicity
[3] = endothelial E-selectin expression blockers – imaging, HUVEC, immunofluorescence, MLSMR starter and 10KST1 sets, primary screen (AID 487;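 active = visually confirmed hit in the image check and inhibition above 20%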;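 as to inhibition: signal is fraction of cell area covered by stained E-selectin grains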;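 as to nuclei count: 100% = median nuclei count of all wells on the same plate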); details: HUVEC TNFalpha-induced E-selectin immunofluorescence imaging, at 2 µM; inhibition: stronger effect = higher value; nuclei count: measured here: cell number, toxicity
[4] = molecular target: Voltage-gated potassium channel subunit beta-2 (Rattus norvegicus) (UniProt P62483); assay: inhibitors of rat Kvbeta2 reductase activity – biochemical, NADPH fluorescence, primary screen (AID 622;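 active = fluorescence slope higher than the sample average by over 3 SD, cut at about -0.22 in these data, passing the limit was not always enough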;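 also: slope of raw intensity against log time taken from 70 to 1610 s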); details: recombinant KvBeta, 4-cyanobenzaldehyde reduction, at 10 µM, stronger effect = higher value
Chain of Voltage-gated potassium channel subunit beta-2 (Rattus norvegicus) (P62483 whole entry, looked up): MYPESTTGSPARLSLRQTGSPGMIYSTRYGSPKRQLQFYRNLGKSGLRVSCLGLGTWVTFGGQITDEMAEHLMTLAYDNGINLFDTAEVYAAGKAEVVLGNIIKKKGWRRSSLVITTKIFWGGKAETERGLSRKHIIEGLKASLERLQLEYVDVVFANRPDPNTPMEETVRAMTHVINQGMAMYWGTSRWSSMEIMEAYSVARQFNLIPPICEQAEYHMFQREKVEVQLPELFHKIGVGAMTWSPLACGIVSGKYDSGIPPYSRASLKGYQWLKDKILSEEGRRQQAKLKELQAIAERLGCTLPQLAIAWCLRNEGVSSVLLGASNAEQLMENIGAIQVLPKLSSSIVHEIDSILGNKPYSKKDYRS

[5] = molecular target: Voltage-gated potassium channel subunit beta-2 (Rattus norvegicus) (UniProt P62483); assay: enhancers of rat Kvbeta2 NADPH turnover – biochemical, NADPH fluorescence, primary screen (AID 623;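 active = NADPH fluorescence slope more negative than the mean of all samples by about 3 SD, 99.7% confidence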;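 also: fluorescence intensity change per second fitted from 20 to 320 s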); details: Recombinant KvBeta, NADPH fluorescence decrease slope, 10 min; at 10 µM; stronger effect = lower value
[6] = molecular target: Alpha-2C adrenergic receptor (Homo sapiens) (UniProt P18825); assay: compounds altering alpha2C-coupled GIRK flux – cell-based, HEK293 alpha2C/GIRK1/2, thallium flux, primary screen (AID 624;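 active = fluorescence slope after compound addition differing from the mean of all screened samples at 99.7% confidence, in either direction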;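 also: slope of fluorescence ratio to pre-addition baseline per second over 15 to 24 s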); details: thallium flux BTC fluorescence, at 10 µM, actives lie on both sides
Chain of Alpha-2C adrenergic receptor (Homo sapiens) (P18825 whole entry, looked up): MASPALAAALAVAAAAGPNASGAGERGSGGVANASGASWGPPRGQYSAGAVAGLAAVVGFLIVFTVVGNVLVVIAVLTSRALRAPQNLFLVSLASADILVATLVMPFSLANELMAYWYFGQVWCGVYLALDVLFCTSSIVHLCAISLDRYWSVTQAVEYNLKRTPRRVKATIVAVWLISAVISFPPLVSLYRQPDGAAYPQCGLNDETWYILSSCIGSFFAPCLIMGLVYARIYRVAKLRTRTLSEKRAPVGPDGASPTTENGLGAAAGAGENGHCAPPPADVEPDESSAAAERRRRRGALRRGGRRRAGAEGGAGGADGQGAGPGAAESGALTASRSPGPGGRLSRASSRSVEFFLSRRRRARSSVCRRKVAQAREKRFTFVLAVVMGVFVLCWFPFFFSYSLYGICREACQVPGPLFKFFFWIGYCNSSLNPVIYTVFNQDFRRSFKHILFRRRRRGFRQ

[7] = blockers of RIG-like receptor reporter activation – cell-based, Sendai virus stimulus, luciferase, 10K MLSCN set, TLR/RLR signaling modifier project, primary screen (AID 602276;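 active = inhibition at or above 50% at 10 µM; inactive = inhibition below 50%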;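 also: firefly luciferase from ISG56 promoter only with Renilla not read in this screen; 0% = Sendai virus plus DMSO and 100% = medium plus DMSO without virus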); details: HEK293 RL24 IRF3 luciferase reporter, at 10 µM, stronger effect = higher value
[8] = TLR3 IRF3 reporter activation blockers – cell-based, poly I:C stimulus, luciferase, 10K MLSCN set, primary screen (AID 602277;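 active = inhibition of the reporter signal at or above 50%; inactive = inhibition below 50%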); details: HEK293-TLR3 RL24 IRF3 luciferase reporter, at 10 µM, stronger effect = higher value

| Compound | cell count [1] | inhibition [1] | inhibition of aggregation [2] | nuclei count [2] [%] | inhibition [3] | nuclei count [3] [%] | fluorescence slope [4] | NADPH fluorescence slope [5] | slope [6] | inhibition [7] | inhibition [8] |
| --- | --- | --- | --- | --- | --- | --- | --- | --- | --- | --- | --- |
| Cc1ccc(-n2ncc3c(=O)[nH]c(SCC(=O)N4CCN(c5ccccc5)CC4)nc32)cc1 | 229 | -8.5% (inactive) | 12.5% (inactive) | 93.6 | -22.6% (inactive) | 118 | -0.358 (inactive) | -1.3e-05 (inactive) | 0.00346 (inactive) | 9.1% (inactive) | 23.7% (inactive) |
| COc1ccccc1Nc1nc2ccccc2[nH]1 | 654 | 4.7% (inactive) | 4.6% (inactive) | 94.6 | -12.4% (inactive) | 96.8 | -0.427 (inactive) | -3.7e-06 (inactive) | 0.00559 (inactive) | -19.5% (inactive) | -54.9% (inactive) |
| CCOC(=O)c1ccc(NCc2nc3ccccc3[nH]2)cc1 | 670 | -7.9% (inactive) | -14.3% (inactive) | 102 | -46% (inactive) | 126 | -0.558 (inactive) | 2.8e-05 (inactive) | 0.00739 (inactive) | -76.1% (inactive) | -152% (inactive) |
| O=C(NC12CC3CC(CC(C3)C1)C2)c1cncc(O)c1 | 708 | 13.5% (inactive) | -6.2% (inactive) | 102 | -200% (inactive) | 128 | -0.608 (inactive) | 5e-06 (inactive) | 0.0069 (inactive) | 7.2% (inactive) | 26.8% (inactive) |
| Cc1nn(-c2ccccc2)c2sc(C(=O)N3CCOCC3)cc12 | 536 | -4.4% (inactive) | -1.9% (inactive) | 115 | -11.9% (inactive) | 118 | -0.398 (inactive) | 1.4e-05 (inactive) | 0.00676 (inactive) | -21.4% (inactive) | -21.6% (inactive) |
| Cc1ccc(C(c2sc3nc(C)nn3c2O)N2CC(C)OC(C)C2)cc1 (configuration not stated) | 213 | -3.9% (inactive) | -30.3% (inactive) | 110 | -23.9% (inactive) | 108 | -0.44 (inactive) | -5.9e-05 (inactive) | 0.00489 (inactive) | 16.3% (inactive) | 29.9% (inactive) |
| Cc1cc(C(=O)NCCCN2CCN(C3CCCCC3)CC2)n(-c2ccccc2)n1 | 685 | -2.2% (inactive) | -2.4% (inactive) | 101 | -70.3% (inactive) | 114 | -0.588 (inactive) | -2.7e-05 (inactive) | 0.00679 (inactive) | -18.1% (inactive) | 17.8% (inactive) |
| COCCNS(=O)(=O)c1cc(F)ccc1OC | 782 | -6.6% (inactive) | -2.8% (inactive) | 113 | -62.4% (inactive) | 111 | -0.481 (inactive) | -3.4e-05 (inactive) | 0.00632 (inactive) | -4.54% (inactive) | 25.9% (inactive) |
| CCCS(=O)(=O)N1CCN(C(=O)c2cccnc2)CC1 | 374 | 5.5% (inactive) | -5.9% (inactive) | 98.3 | 18.3% (inactive) | 114 | -0.431 (inactive) | -6.9e-05 (inactive) | 0.0059 (inactive) | 8.38% (inactive) | 19.6% (inactive) |
| Cc1c(C(=O)NC2CC2)oc2ccc(S(=O)(=O)N3CCCCCC3)cc12 | 635 | 3.4% (inactive) | -2.5% (inactive) | 92.4 | -102% (inactive) | 116 | -0.508 (inactive) | 4.1e-05 (inactive) | 0.00537 (inactive) | -22.3% (inactive) | -28.3% (inactive) |
| COC(=O)Nc1nc2c(C)cccc2s1 | 299 | 0.7% (inactive) | -2.9% (inactive) | 95.7 | -33.7% (inactive) | 101 | -0.469 (inactive) | 9.8e-07 (inactive) | 0.0031 (inactive) | -14.5% (inactive) | -45% (inactive) |
| N#CCCN(C(=O)Nc1ccc(Cl)cc1)c1ccccc1 | 355 | -2.1% (inactive) | -8.5% (inactive) | 98.6 | -15.7% (inactive) | 99.7 | -0.632 (inactive) | 2.2e-05 (inactive) | 0.00361 (inactive) | -5.26% (inactive) | -52.7% (inactive) |
| N#Cc1c(N)c(C(=O)c2ccccc2)n2c1CCCC2 | 270 | -3.7% (inactive) | -10.6% (inactive) | 86.4 | -11.6% (inactive) | 96.6 | -0.46 (inactive) | -1.7e-05 (inactive) | 0.006 (inactive) | -3.25% (inactive) | 14.6% (inactive) |
| CCc1nc(C)ccc1OCC(=O)O | 332 | 1% (inactive) | -30% (inactive) | 89.2 | 9.9% (inactive) | 102 | -0.459 (inactive) | -6.3e-05 (inactive) | 0.00578 (inactive) | -11.9% (inactive) | -14.7% (inactive) |
| O=C1c2ccccc2C(=O)N1CCCCN1CCN(CCCCN2C(=O)c3ccccc3C2=O)CC1 | 401 | -3.5% (inactive) | 17.2% (inactive) | 2.4 | -22.5% (inactive) | 86.8 | -0.408 (inactive) | -3.8e-05 (inactive) | 0.00409 (inactive) | 14.1% (inactive) | 10.6% (inactive) |
| CCCC(NC(=O)CNC(=O)C(C)(C)C)C(=O)O (configuration not stated) (HELM PEPTIDE1{[CC(C)(C)C(=O)[*:2]].G.[CCCC(N[*:1])C(=O)O]}$$$$V2.0) | 678 | 0.5% (inactive) | 12.5% (inactive) | 104 | 63.7% (inactive) | 97.4 | -0.499 (inactive) | -1.3e-05 (inactive) | 0.00543 (inactive) | 14.8% (inactive) | 11.8% (inactive) |
| COc1ccc(-c2noc(CCN3C(=O)c4ccccc4C3=O)n2)cc1OC | 555 | 7.6% (inactive) | -3.7% (inactive) | 108 | 28.6% (inactive) | 104 | -0.497 (inactive) | -2.8e-05 (inactive) | 0.00665 (inactive) | -0.74% (inactive) | 26.4% (inactive) |
| Cc1ccc(-n2c3c(cc(C(=O)NCCCN4CCOCC4)c2=O)C(=O)CC(C)(C)C3)cc1 | 349 | -0.6% (inactive) | -1.3% (inactive) | 57 | -65.9% (inactive) | 117 | -0.58 (inactive) | 9.1e-06 (inactive) | 0.00654 (inactive) | -1.07% (inactive) | 36.9% (inactive) |
| CC1CC(=O)c2cnc(NCC3CCCO3)nc2C1 (configuration not stated) | 613 | 13.9% (inactive) | -14% (inactive) | 106 | 12.9% (inactive) | 107 | -0.404 (inactive) | -2.9e-05 (inactive) | 0.00446 (inactive) | 6.29% (inactive) | -1.06% (inactive) |
| COc1ccccc1CNC(=O)C1CCC(CNc2c(N3CCOCC3)c(=O)c2=O)CC1 (configuration not stated) | 739 | -14.6% (inactive) | 22.5% (inactive) | 105 | -1.3% (inactive) | 122 | -0.592 (inactive) | -3e-05 (inactive) | 0.00599 (inactive) | 1.39% (inactive) | 17.5% (inactive) |
| CC(C)(C)C(=O)CCN1C(=O)C2(OCCO2)c2ccccc21 | 702 | -4.9% (inactive) | -30.1% (inactive) | 118 | -140% (inactive) | 123 | -0.497 (inactive) | -2.7e-05 (inactive) | 0.00626 (inactive) | 11.4% (inactive) | 22.3% (inactive) |
| Cc1ccccc1N1OC2C(=O)N(c3ccc(F)cc3)C(=O)C2C1c1ccccn1 (configuration not stated) | 680 | -3.5% (inactive) | -5.9% (inactive) | 96.3 | -36.7% (inactive) | 152 | -0.607 (inactive) | -1.4e-05 (inactive) | 0.00636 (inactive) | 10.4% (inactive) | 21.1% (inactive) |
| COc1cccc(NC(=O)CSc2nnc(-c3cc(-c4ccccn4)nc4ccccc34)o2)c1 | 578 | -14.5% (inactive) | -14.5% (inactive) | 112 | -102% (inactive) | 141 | -0.57 (inactive) | -2e-06 (inactive) | 0.00553 (inactive) | 1.87% (inactive) | 0.453% (inactive) |
| Nn1c(SCC(=O)Nc2ccc(F)cc2)nnc1-c1cccnc1 | 74 | 55.5% (active) | -0.3% (inactive) | 111 | -112% (inactive) | 108 | -0.397 (inactive) | -0.000146 (inactive) | 0.00484 (inactive) | 12.6% (inactive) | 25.6% (inactive) |
| Cn1c(=O)[nH]c(=O)c2c1nc(CN1CCN(c3cccc(Cl)c3)CC1)n2CCc1ccccc1 | 683 | -9.7% (inactive) | 6.6% (inactive) | 107 | -90.8% (inactive) | 87.9 | -0.587 (inactive) | 8.1e-06 (inactive) | 0.00654 (inactive) | -13.9% (inactive) | -0.338% (inactive) |
| CCOC(=O)N1CCN(c2cc(=O)n(-c3ccccc3Cl)c(=O)[nH]2)CC1 | 553 | -7.4% (inactive) | 12.5% (inactive) | 84.2 | 15% (inactive) | 90.2 | -0.581 (inactive) | -4.3e-05 (inactive) | 0.00703 (inactive) | -11.4% (inactive) | 11.8% (inactive) |
| Cc1c(Cl)cccc1N1C(=O)c2ccccc2C1=O | 275 | 7.5% (inactive) | -0.9% (inactive) | 90.5 | 16.9% (inactive) | 93.5 | -0.502 (inactive) | -3.6e-05 (inactive) | 0.00611 (inactive) | -1.09% (inactive) | 15.5% (inactive) |
